# Anthrax LT inh = qHTS Assay for Anthrax Lethal Toxin Internalization; Cells, anthrax lethal toxin internalization, FRET ratio (460/530); Potency, µM (series often up to 40 µM), usual class: inhibitors; actives 0.67% (n = 70,000); AID 912, 2007; further: nearly all actives have a fitted effect of over 50% in size
# AmpC nodet inh = Promiscuous and Specific Inhibitors of AmpC Beta-Lactamase (assay without detergent) | actives 1.8% (n = 71,000) | Potency, µM (series often up to 28.7 µM) | P00811 | AmpC nitrocefin hydrolysis, absorbance 480 nm, no detergent
# Target sequence (P00811 whole entry, looked up): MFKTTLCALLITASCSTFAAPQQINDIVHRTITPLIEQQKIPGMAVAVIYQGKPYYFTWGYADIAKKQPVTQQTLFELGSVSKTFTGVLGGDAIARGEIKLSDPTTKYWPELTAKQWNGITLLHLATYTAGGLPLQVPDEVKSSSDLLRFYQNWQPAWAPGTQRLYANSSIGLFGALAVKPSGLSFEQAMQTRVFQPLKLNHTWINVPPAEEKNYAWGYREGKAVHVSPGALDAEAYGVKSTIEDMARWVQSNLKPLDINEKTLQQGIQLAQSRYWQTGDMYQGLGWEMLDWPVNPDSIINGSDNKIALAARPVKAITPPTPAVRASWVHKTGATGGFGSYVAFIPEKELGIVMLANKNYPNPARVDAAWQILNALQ
#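 AmpC, 20 mM phosphate pH 7.0; 15 min cpd preinc, RT; start with nitrocefin (800 uM stock); A480 kinetic read, 20 s intervals, 4 min. No-enzyme wells = negative control.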
# Prx2 Sm inh = Schistosoma Mansoni Peroxiredoxins (Prx2); Potency, µM; S. mansoni Prx2 activity coupled to TGR/GSH (TGR is thioredoxin glutathione reductase), NADPH fluorescence loss, qHTS; Schistosoma mansoni peroxiredoxin 2 (Prx2); AID 448, 2006; actives 0.07% (n = 65,000)
#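 Activity is read as the drop in NADPH fluorescence (365/450 nm), recorded every 30 sec for 8 min after H2O2 addition. Prx2 is coupled to TGR-driven NADPH oxidation through glutathione, in phosphate buffer pH 7.4.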
# AmpC det inh = Promiscuous and Specific Inhibitors of AmpC Beta-Lactamase (assay with detergent) | purified AmpC, nitrocefin hydrolysis with detergent | Potency, µM (series often up to 28.7 µM) | actives 0.09% (n = 71,000) | AID 584, 2007; active means well fitted curve in the direction sought with a large enough effect; inconclusive means small, poorly fitted or top-dose-only effect
#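 E. coli AmpC (5.3 nM) in 20 mM phosphate pH 7.0 with 0.01% Triton X-100, preincubated 15 min RT with compound; nitrocefin (2 uL of 800 uM stock) hydrolysis followed by 480 nm absorbance every 20 s over 4 min.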
# Hits are given with their value; 0 = inactive; ? = inconclusive; - = no result given; ! = repeats disagree; [ ] = another dose, or the depositor's remark. Most compounds without a hit are left out; they make up all but 2.4% or so of the library. Unless noted, the call rests on the fitted dose curve.
SMILES,Anthrax LT inh,AmpC nodet inh,Prx2 Sm inh,AmpC det inh
CCOC(=O)Cc1csc(-n2sc3ccccc3c2=O)n1,3.16µM,0,0,0
O=C(Cc1cccs1)Nc1ccc(S(=O)(=O)N2CCCCC2)cc1,0,13µM[single pt active],0,0
Brc1ccc(-c2noc(CCc3ccccc3)n2)o1,?,4µM[single pt active],0,0
COc1cc2ccc([C@H](C)NCC#N)cc2cc1OC,?,0[5.75 µM],0,0[5.75 µM]
c1ccc(-c2ccc(-c3nc(-c4ccccn4)no3)cc2)cc1,3.2µM,0,-,0
CO[C@]1(NC(=O)CSCC#N)C(=O)N2C(C(=O)O)=C(CSc3nnnn3C)CS[C@H]21,?,7.9µM![single pt active],0,?
O=C(Nc1ccc(S(=O)(=O)N2CCCCCC2)cc1)c1ccc(Br)o1,1.6µM,0,0,0
Cc1onc(-c2c(F)cccc2Cl)c1C(=O)N[C@H]1C(=O)N2[C@H]1SC(C)(C)[C@H]2C(=O)O,0[3.58 µM],0.0016µM,0,0.002µM
COc1ccc(NC(=O)c2ccc(-c3ccc(-c4noc(C)n4)cc3C)cc2)cc1N1CCN(C)CC1,?,0,0,0
COc1cccc(-c2nc(CS(=O)CC(=O)NC3CCCC3)c(C)o2)c1 (configuration not stated),0,4µM[single pt active],0,0
COCCn1c(=O)c(-c2ccccc2)nc2cnc(N3CCN(C)CC3)nc21,?,0,0,0
CC1=C(\C=C/C(C)=C/C=C\C(C)=C\C(=O)Nc2ccc(O)cc2)C(C)(C)CCC1,0,0,0,0
CCOC(=O)c1ccc(NC(=O)Nc2ccc(S(N)(=O)=O)cc2)cc1,-,0,0,0
O=C(COc1ccccc1F)c1ccc(O)cc1O,0,0,-,0
COc1ccccc1S(=O)(=O)Cc1ccc(C(=O)NCCN(C)C)o1,0,0,0,0
Cn1c(SCC(=O)NCc2ccc3c(c2)OCO3)nc2scc(-c3cccs3)c2c1=O,0,16µM[single pt active],0,0
CCC(C)N(CCNC(=O)CC1Oc2ccccc2NC1=O)C1CCCCC1 (configuration not stated),0,4µM[single pt active],0,0
CCN1CCN(CCCNC(=O)c2cc3cc4ccc(OC)cc4nc3o2)CC1,?,0,0,0
Clc1ccc(Nc2ncnc3c2cnn3-c2ccccc2)cc1,10µM,0,0,0
Cc1ccccc1NC(=O)CN1C(=O)COc2ccc(Cl)cc21,10µM,0,0,0
CN1CCN(CCCBr)CC1,0[8 µM],0[5.75 µM],0,0[5.75 µM]
CCC1(CCSC(=N)N)C(=O)NC(=O)NC1=O,0[8 µM],0[5.75 µM],0,0[5.75 µM]
CC(=O)Nc1nc(-c2ccc(Br)s2)cs1,0,13µM,0,0
Cc1noc(C)c1-c1ccc2ncnc(N(C)C)c2c1,0,0,0,0
COc1nc(N)nc2c1ncn2[C@@H]1C[C@H](O)[C@@H](CO)O1,0[8 µM],0[5.75 µM],0,0[5.75 µM]
SMILES,Anthrax LT inh,AmpC nodet inh,Prx2 Sm inh,AmpC det inh
CC(=O)N1CCN(c2ccc(NCc3ccc(C)s3)cc2)CC1,0,4µM[single pt active],0,0
CCC/C=C(\CCC)C(NS(=O)(=O)c1ccc(C(F)(F)F)cc1)c1ccccc1 (configuration not stated),0,0,0,0
COc1ccc(Oc2ncc3nc(CCc4ccccc4)c(=O)n(CCC#N)c3n2)cc1,?,0,0,0
CC1=C(C(=O)OC(C)C)C(c2cccs2)n2ncnc2N1 (configuration not stated),?,4µM[single pt active],0,0
C#CCCCO/N=C1/C[C@@H](O)[C@@H](O)[C@@H]2[C@@H]3C(=O)N(C[C@@H]4CCCO4)C(=O)[C@H]3CC[C@@H]12,0[8 µM],-,-,-
COc1ccc(NC(=O)NCCCN2CCN(c3cc(C)ccc3C)CC2)cc1,?,4µM[single pt active],0,0
Cc1cccc(NC(=O)CN2C(=O)COc3ccc(Cl)cc32)c1,?,0,0,0
CCCCCCN(C(=O)CCCCCN1C(=O)NC(c2ccc(-c3ccccc3)cc2)C(C(=O)OCc2ccccc2)=C1C)C(C(=O)NCCCC)c1ccc(OCC(=O)O)c(C(=O)O)c1 (configuration not stated),0,0,-,0
COCCOC(=O)c1[nH]c2c(c1C)C(=O)CC(c1cc(OC)ccc1OC)C2 (configuration not stated),0,0,0,0
CCOc1ccc2ccccc2c1C(=O)N[C@@H]1C(=O)N2[C@@H]1SC(C)(C)[C@@H]2C(=O)O,0[3.58 µM],0.032µM,0,0.05µM
CNc1cc(OC)c(C(=O)N[C@@H]2CCN(Cc3ccccc3)[C@H]2C)cc1Cl,?,0,0,0
COc1ccccc1S(=O)Cc1ccc(C(=O)NCCc2ccc(Cl)cc2)o1 (configuration not stated),2.5µM,0,0,0
COc1ccc(OC)c(NC(=O)c2cc(-c3cc(Cl)ccc3O)n[nH]2)c1,-,10µM,0,0

# Screening results: PubChem, National Center for Advancing Translational Sciences (NCATS)
